# Data: PubChem BioAssay (Tox21)
# Records with an inconclusive call do not appear. A call without a number means that no potency is given here. Active and inactive are the calls of the source. Calls come from the whole dose curve; as a rule, active = well fitted activation curve with a large enough effect; inconclusive = small, poorly fitted or top-dose-only effect; inactive = flat fitted curve, though single readings scatter.
# Assay: qHTS assay to identify small molecule phospholipidosis (PLD) inducers (AID 1259344)
# Settings: HepG2 phospholipidosis, LipidTOX Red imaging, 24 h; series mostly up to 38.3 µM
# Method in brief: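 Accumulated phospholipid, stained red by LipidTOX during 24 h compound treatment of HepG2 cells at 37 C, is quantified from images as pit number and intensity, normalised per cell using Hoechst-stained nuclei.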
SMILES,Potency,PLD induction
C[Se]CC[C@H](N)C(=O)O,inactive,–
CO/N=C(\C(=O)N[C@@H]1C(=O)N2C(C(=O)[O-])=C(C[n+]3cccc4c3CCC4)CS[C@H]12)c1csc(N)n1,inactive,–
CC1=C(/C=C/C(C)=C/C=C/C(C)=C/C=C/C=C(C)/C=C/C=C(C)/C=C/C2=C(C)CCCC2(C)C)C(C)(C)CCC1,inactive,–
CSCCC(N)C(=O)O (centres undefined),inactive,–
O=C(O)CC(O)(CC(=O)O)C(=O)O,–,-0.895% [at 1.53 µM] (inactive)
COc1cc2c(cc1OC)[C@@H](Cc1cc(OC)c(OC)c(OC)c1)[N+](C)(CCCOC(=O)CC/C=C/CCC(=O)OCCC[N+]1(C)CCc3cc(OC)c(OC)cc3[C@H]1Cc1cc(OC)c(OC)c(OC)c1)CC2 (some centres undefined),inactive,–
CCN(CC)C(=O)c1cccnc1,inactive,–
NC(N)=NCC1COC2(CCCCC2)O1 (centres undefined),inactive,–
Cc1ccc(C(C)(C)c2ccc(C)cc2)cc1,inactive,–
CC[C@@H](C)[C@H](N)C(=O)O,inactive,–
CC[C@@H](C(=O)[C@@H](C)[C@@H](O)[C@H](C)CCc1ccc(C)c(O)c1C(=O)O)[C@H]1O[C@](CC)([C@H]2CC[C@](O)(CC)[C@H](C)O2)C[C@@H]1C,inactive,–
Nc1cc(Cl)c(NC2=NCCN2)c(Cl)c1,inactive,–
Cc1ncc(C[n+]2csc(CCOP(=O)(O)O)c2C)c(N)n1,inactive,–
O=C[C@H](O)[C@@H](O)[C@@H](O)[C@H](O)CO,inactive,–
O=S(=O)(O)O,inactive,–
CO/N=C(\C(=O)N[C@@H]1C(=O)N2C(C(=O)O)=C(CSc3nc(C)c(CC(=O)O)s3)CS[C@H]12)c1csc(N)n1,inactive,–
CO/N=C(\C(=O)N[C@@H]1C(=O)N2C(C(=O)[O-])=C(C[n+]3ccc(N)n3CCO)CS[C@H]12)c1csc(N)n1,inactive,–
CCCCCCCCCCCCCC(=O)OCC(COP(=O)([O-])OCC[N+](C)(C)C)OC(=O)CCCCCCCCCCCCC (centres undefined),inactive,–
C[C@@H]1C[C@H]2[C@@H]3C[C@H](F)C4=CC(=O)C=C[C@]4(C)[C@@]3(Cl)[C@@H](O)C[C@]2(C)[C@H]1C(=O)COC(=O)C(C)(C)C,inactive,–
FC(F)(F)COCC(F)(F)F,inactive,–

SMILES,Potency,PLD induction
NC[C@H]1O[C@H](O[C@H]2[C@H](O)[C@@H](O[C@H]3O[C@H](CO)[C@@H](O)[C@H](N)[C@H]3O)[C@H](N)C[C@@H]2N)[C@H](N)C[C@@H]1O,inactive,–
CCC(O)c1ccccc1 (centres undefined),inactive,–
C[S+](C)CCC(N)C(=O)O (centres undefined),inactive,–
O=C(O)c1ccc(NC2OC[C@@H](O)[C@H](O)[C@H]2O)cc1 (some centres undefined),inactive,–
O=C(Cn1cnnn1)N[C@@H]1C(=O)N2C(C(=O)O)=C(CSc3nncs3)CS[C@H]12,inactive,–
CC[C@H](C)C(=O)O[C@H]1CCC=C2C=C[C@H](C)[C@H](CC[C@@H]3C[C@@H](O)CC(=O)O3)[C@H]21,inactive,–
OCCCNc1ccccc1,inactive,–
C=CC[N@@+]12CC[C@@]34c5ccccc5N5/C=C6/[C@H]7C[C@H]8[C@@]9(CC[N@@+]8(CC=C)C/C7=C/CO)c7ccccc7N(/C=C(/[C@@H](C[C@@H]31)/C(=C\CO)C2)[C@H]54)[C@@H]69,inactive,–
O=C(O)c1cc(O)c2c(c1)[C@H]([C@H]1c3cc(C(=O)O)cc(O)c3C(=O)c3c(O[C@@H]4O[C@H](CO)[C@@H](O)[C@H](O)[C@H]4O)cccc31)c1cccc(O[C@@H]3O[C@H](CO)[C@@H](O)[C@H](O)[C@H]3O)c1C2=O,inactive,–
CNC(=O)C[C@@H](N)C(=O)N[C@@H](C(=O)N[C@@H]1C(=O)N2[C@@H]1SC(C)(C)[C@@H]2C(=O)O)c1ccc(O)cc1,inactive,–
O=C1c2ccccc2C(=O)C1c1ccc(F)cc1,inactive,–
C[C@H](Cc1ccc(O)c(O)c1)[C@@H](C)Cc1ccc(O)c(O)c1,inactive,–
CC1(C)S[C@@H]2[C@H](N3C(=O)C(c4ccccc4)NC3(C)C)C(=O)N2[C@H]1C(=O)O (some centres undefined),inactive,–
C=C1C(=C/C=C2\CCC[C@]3(C)[C@@H]([C@H](C)CCCC(C)C)CC[C@@H]23)C[C@@H](O)C[C@@H]1O,inactive,–
CCCCCCCC[N+](C)(C)CCCCCCCC,inactive,–
CC(=O)Oc1cc(C(F)(F)F)ccc1C(=O)O,inactive,–
Cc1cccc(C)c1NC(=O)C1CCCCN1C (centres undefined),inactive,–
Oc1ccc(Cl)c2c1CCC2,inactive,–
O=S(=O)(O)CC(S)CS (centres undefined),inactive,–
